From PubChem BioAssay
Keap1-Nrf2 PPI: disrupts human Keap1 binding to Nrf2 peptide; Q14145; inhibition, % at 9.4 µM; hit rate 0.15% among 340,000; Keap1 Kelch-Nrf2 peptide fluorescence polarization, 1536-well; AID 504523; in the data active means inhibition above about 12%;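 further: human Keap1 Kelch domain with fluorescein labeled Nrf2 9mer peptide probe; 0% = neutral control wells and 100% = peptide positive control; higher means more block of Keap1 binding to Nrf2 peptide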
Target sequence (Q14145 whole entry, looked up, the tested form may be a part): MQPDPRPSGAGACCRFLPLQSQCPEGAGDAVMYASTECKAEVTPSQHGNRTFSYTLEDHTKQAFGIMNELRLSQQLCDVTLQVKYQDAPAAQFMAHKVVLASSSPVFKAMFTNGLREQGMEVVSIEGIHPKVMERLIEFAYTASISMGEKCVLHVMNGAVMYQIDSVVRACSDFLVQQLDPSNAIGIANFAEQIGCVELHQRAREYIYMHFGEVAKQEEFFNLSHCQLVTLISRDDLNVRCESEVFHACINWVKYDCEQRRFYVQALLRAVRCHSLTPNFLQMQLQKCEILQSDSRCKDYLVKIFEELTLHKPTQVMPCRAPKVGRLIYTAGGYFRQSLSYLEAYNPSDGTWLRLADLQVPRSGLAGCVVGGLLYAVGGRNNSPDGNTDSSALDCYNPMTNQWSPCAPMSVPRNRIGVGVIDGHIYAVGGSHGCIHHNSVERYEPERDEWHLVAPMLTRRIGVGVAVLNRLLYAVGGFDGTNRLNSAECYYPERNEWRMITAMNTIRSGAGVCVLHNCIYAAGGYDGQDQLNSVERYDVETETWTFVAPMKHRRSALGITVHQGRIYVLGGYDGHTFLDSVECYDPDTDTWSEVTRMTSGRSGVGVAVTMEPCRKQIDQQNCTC
Cardiac RTF inh: cardiac RTF calcium desensitization | AID 493244 | IANBD-labeled cardiac RTF, Ca2+ fluorescence | inhibition, % at 7.15 µM | hit rate 0.12% among 340,000 | P19429+P45379;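 active means inhibition above the mean inhibition of all tested compounds plus 3 SD, cut at about 17% in these data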;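 further: assay run at fixed EC70 calcium of 1.6 mM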
LANA-H2A inh: blocks KSHV LANA binding to histone H2A/H2B | Q9QR71 | cell-free LANA-H2A/H2B peptide, fluorescence polarization | inhibition, % (test concentration not listed) | hit rate 0.6% among 320,000 | AID 2629; in the data active means inhibition mostly above about 10%, no sharp cut-off; inactive means mostly below about 6.7%
C-LANA FP: KSHV C-LANA DNA binding inhibition | MBP-C-LANA/FAM-LBS DNA binding, fluorescence polarization | inhibition, % at 9 µM | hit rate 0.078% among 340,000 | AID 504423;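 active means highest replicate inhibition at or above 60% at 9 µM, even if other replicates fall short; inactive means all replicates below 60% inhibition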;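 further: 0% = neutral control wells and 100% = 4 µM acridine orange control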
RTF Ca sens act: increases calcium sensitivity of human cardiac regulated thin filaments; P19429+P45379; IANBD-labeled TnC RTF fluorescence at EC20 calcium; 0% EC20 calcium, 100% full calcium; activation, % at 7.2 µM; hit rate 0.24% among 340,000; AID 493008;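 active means activation above the mean over all tested compounds plus 3 SD, cut at about 30% in these data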;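 further: rise in fluorescence read as greater calcium sensitivity of cardiac thin filaments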
Numbers without * were called inactive; ! = not confirmed by another sample. Hits are enriched below; roughly 0.99% of the tested compounds scored in any of these assays.

For COC(=O)c1cn(NC(=O)Cc2ccc(Cl)c(Cl)c2)c(=O)c2ccccc12 the results were Keap1-Nrf2 PPI -4, Cardiac RTF inh -9, LANA-H2A inh 5, C-LANA FP 2 and RTF Ca sens act 4.
OCCOCCNc1ncnc2c1cnn2-c1ccc(Cl)cc1 was read as Keap1-Nrf2 PPI 1, Cardiac RTF inh 6, LANA-H2A inh -3, C-LANA FP 1 and RTF Ca sens act -1.
COc1ccccc1C(=O)NN(C)C1=NS(=O)(=O)c2ccccc21 was read as Keap1-Nrf2 PPI 2, Cardiac RTF inh -2, LANA-H2A inh -4, C-LANA FP 2 and RTF Ca sens act 60*.
Screening COC(=O)c1ccccc1NC(=O)NCc1ccncc1 returned Keap1-Nrf2 PPI 1, Cardiac RTF inh -9, LANA-H2A inh 35*, C-LANA FP 0 and RTF Ca sens act 0.
COc1ccc(-c2cc(C(=O)Nc3ccc(Br)cc3)no2)cc1 was read as Keap1-Nrf2 PPI -7, Cardiac RTF inh -2, LANA-H2A inh 0, C-LANA FP -1 and RTF Ca sens act 2.
`Nc1ccc(C(=O)Nc2ccc3c(O)cc(S(=O)(=O)O)cc3c2)cc1` gave Keap1-Nrf2 PPI -15, Cardiac RTF inh -7, C-LANA FP 116* and RTF Ca sens act 3.
`Cc1nc(-n2[nH]c3c(c2=O)CCCC3)[nH]c(=O)c1Cc1ccccc1` gave Keap1-Nrf2 PPI -24, Cardiac RTF inh -28, LANA-H2A inh 4, C-LANA FP -2 and RTF Ca sens act 33*.
COC(=O)c1cc(NC(=O)c2ccc([N+](=O)[O-])cc2)c(=O)oc1C was read as Keap1-Nrf2 PPI 0, Cardiac RTF inh 6, LANA-H2A inh 13*, C-LANA FP 0 and RTF Ca sens act -6.
Screening CC(C)=C(C#N)c1nc2ccccc2s1 returned Keap1-Nrf2 PPI -5, Cardiac RTF inh -11, LANA-H2A inh 11, C-LANA FP 2 and RTF Ca sens act 1.
`CCn1c(=O)c(C(=O)CN2c3ccccc3CC2C)c(N)n(Cc2ccccc2)c1=O` (stereo unspecified) gave Keap1-Nrf2 PPI 8, Cardiac RTF inh -4, LANA-H2A inh -2, C-LANA FP -2 and RTF Ca sens act -1.
Screening COc1ccc(C)cc1NC(=O)CN1C(=O)COc2ccc(S(=O)(=O)N3CCOCC3)cc21 returned Keap1-Nrf2 PPI -2, Cardiac RTF inh -4, LANA-H2A inh 1, C-LANA FP -1 and RTF Ca sens act 1.
For Cc1ccc(N(CC2=NCCN2)c2cccc(O)c2)cc1 the results were Keap1-Nrf2 PPI -3, Cardiac RTF inh -20, LANA-H2A inh 23*!, C-LANA FP -1 and RTF Ca sens act 4.
`N#CC1=C(N)Oc2n[nH]c(-c3ccccn3)c2C1c1c(F)cccc1Cl` (stereo unspecified) gave Keap1-Nrf2 PPI -4, Cardiac RTF inh -5, LANA-H2A inh -3, C-LANA FP 3 and RTF Ca sens act -10.
Screening COc1cc2c(cc1OC)C(c1cccc(C)c1)CC(=O)N2 (stereo unspecified) returned Keap1-Nrf2 PPI -4, Cardiac RTF inh 0, LANA-H2A inh 47*, C-LANA FP -1 and RTF Ca sens act -3.
For CN(C)c1ccc(/C=C(/C#N)C(=O)NCc2ccccc2)o1 the results were Keap1-Nrf2 PPI -19, Cardiac RTF inh -98, LANA-H2A inh -7, C-LANA FP 3 and RTF Ca sens act 69*.
`COc1cccc(CNn2c(-c3cccc(C)c3)nc3ccccc3c2=O)c1O` gave Keap1-Nrf2 PPI -3, Cardiac RTF inh 8, LANA-H2A inh 2, C-LANA FP 2 and RTF Ca sens act 5.
For O=C(CSc1nc(CCC2CCCC2)nc2ccccc12)NCc1ccc2c(c1)OCO2 the results were Keap1-Nrf2 PPI -2, Cardiac RTF inh -21, LANA-H2A inh 15*, C-LANA FP 3 and RTF Ca sens act 3.
For CN(C(=O)CN1C(=O)S/C(=C\c2ccccc2)C1=O)C1CCS(=O)(=O)C1 (stereo unspecified) the results were Keap1-Nrf2 PPI 1, Cardiac RTF inh -4, LANA-H2A inh 2, C-LANA FP 0 and RTF Ca sens act -4.
COc1cccc(C(C)NC(=O)Nc2ccccc2Cl)c1 (stereo unspecified) was read as Keap1-Nrf2 PPI 0, Cardiac RTF inh 2, LANA-H2A inh 15*, C-LANA FP 1 and RTF Ca sens act 4.
Cc1cc(C)n(Cc2ccc(C(=O)O)cc2)n1 was read as Keap1-Nrf2 PPI -2, Cardiac RTF inh 0, LANA-H2A inh 8, C-LANA FP 1 and RTF Ca sens act -1.
`Cc1oc2c(C)c3oc(=O)c(CCC(=O)NCCN4CCOCC4)c(C)c3cc2c1C` gave Keap1-Nrf2 PPI -6, Cardiac RTF inh -1, LANA-H2A inh 14*, C-LANA FP 1 and RTF Ca sens act -4.
For CC(Oc1cccc(Cl)c1)c1ccnc2nc(/N=C/N(C)C)nn12 (stereo unspecified) the results were Keap1-Nrf2 PPI 2, Cardiac RTF inh 0, LANA-H2A inh 112*, C-LANA FP 0 and RTF Ca sens act 0.
CCCC1=Nc2cc(C(=O)NCCN3CCOCC3)ccc2Sc2ccc(C)cc21 was read as Keap1-Nrf2 PPI 1, Cardiac RTF inh 1, LANA-H2A inh -2, C-LANA FP -1 and RTF Ca sens act 10.
Screening CN(C)CCCNc1cc(O)c2ncccc2c1 returned Keap1-Nrf2 PPI 22*, Cardiac RTF inh -22, LANA-H2A inh 5, C-LANA FP 23 and RTF Ca sens act -5.
Nc1ccc2cc3[nH]c4cc(N)ccc4c3nc2c1 was read as Keap1-Nrf2 PPI 161*, Cardiac RTF inh inactive, C-LANA FP 164* and RTF Ca sens act active.
Screening Cc1ccccc1OCC(=O)OCC(=O)NC1CC1 returned Keap1-Nrf2 PPI 4, Cardiac RTF inh 5, LANA-H2A inh 3, C-LANA FP 0 and RTF Ca sens act 2.
`CC[n+]1c(/C=C2\Sc3ccccc3N2C)ccc2cccc(C)c21` gave Keap1-Nrf2 PPI -39, Cardiac RTF inh -105, C-LANA FP -75 and RTF Ca sens act 46*.
Screening COc1cccc(/C=N/Nc2nc3ccccc3n3cnnc23)c1 returned Keap1-Nrf2 PPI -7, Cardiac RTF inh -7, LANA-H2A inh -3, C-LANA FP -1 and RTF Ca sens act 4.
Screening COc1cc(/C=C2\SC(=Nc3cccnc3)NC2=O)cc(OC)c1OC returned LANA-H2A inh 27*.
`COc1cccc(N2CCN(C(=O)c3ccc(=O)oc3)CC2C)c1` (stereo unspecified) gave Keap1-Nrf2 PPI -1, Cardiac RTF inh -14, LANA-H2A inh 1, C-LANA FP 5 and RTF Ca sens act -8.
